The values below come from PubChem BioAssay (Tox21).

The target of test [1] is Thyrotropin receptor (Homo sapiens) (UniProt P16473). As to the kind of experiment: qHTS assay to identify small molecule agonists of the thyroid stimulating hormone receptor (TSHR) signaling pathway (AID 1224843; calls by dose curve; also: nearly all actives have a fitted effect of over 45% in size). Put shortly:
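Using 15 concentrations per compound in triplicate, cAMP production was monitored in TSHR-HEK293 cells after 30 min compound incubation at RT; HTRF reagents followed, with fluorescence intensity recorded after 1 h.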
For orientation: In qHTS, concentration-response curves come from the screen itself.

The nature of test [2]: qHTS assay to identify small molecule agonists of the hypoxia (HIF-1) signaling pathway - cell viability counter screen (AID 1224844; calls by dose curve; also: nearly all actives have a fitted effect of over 50% in size; also: potency is read from the fitted curve at half-maximal effect). Put shortly: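 Viability counter screen: HRE-bla ME-180 cells plated 5 hrs before compound addition, treated 17 hrs at 37C and 5% CO2, then CellTiter-Glo added after the FRET reporter read; luminescence after 30 min.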
A short description of test [3]: qHTS assay to identify small molecule agonists of H2AX (AID 1224845; active = well fitted activation curve with a large enough effect in the signal ratio in the repeat runs, not every such curve was filed as active; the % refers to the signal ratio). Put shortly: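 Wild-type CHO-K1 cells plated overnight, then exposed 3 hr at 37C to compounds at 15 concentrations (0.76% DMSO). Lysed, then HTRF anti-pH2AX(S139)-cryptate/anti-H2AX-d2 detection after 24 hr at room temperature; emissions 665 and 620 nm.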
Test [4] in a line: qHTS assay to identify small molecule agonists of the hypoxia (HIF-1) signaling pathway (AID 1224846; active = well fitted activation curve with a large enough effect in the signal ratio in the repeat runs, not every such curve was filed as active; the % refers to the signal ratio). Put shortly: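 Agonist mode reporter screen. ME-180 cells stably expressing bla under HRE control received test compounds in DMSO for 17 hrs (37C, 5% CO2), and beta-lactamase activity was then detected with the CCF4-AM FRET substrate.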
Test [5] in a line: qHTS assay to identify small molecule agonists of H2AX - cell viability counter screen (AID 1224847; calls by dose curve; also: top concentration of the series differs between compounds; nearly all actives have a fitted effect of over 30% in size). Put shortly:
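CHO-K1 cells plated overnight at 37C, then exposed 3 h at 37C to compounds at 15 concentrations (0.76% DMSO final). Viability by CellTiter-Glo luminescence after 30 min at room temperature.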

Test [6] can be described thus: qHTS RealTime-Glo MT Cell Viability Assay in HepG2 cells - 24 hour (AID 1224867). Also: nearly all actives have a fitted effect of over 50% in size. Also: potency is read from the fitted curve at half-maximal effect. Put shortly:
(§1)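 Cell number in HepG2 cultures estimated from NanoLuc luminescence generated by metabolic reduction of a prosubstrate by living cells. The homogeneous, nonlytic format allowed repeated reads at 0, 8, 16, 24, 32 and 40 h of compound exposure.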

A short description of test [7]: qHTS RealTime-Glo MT Cell Viability Assay in HEK293 cells - 32 hour (AID 1224868). Also: nearly all actives have a fitted effect of over 50% in size. Also: potency is read from the fitted curve at half-maximal effect. The procedure, abridged:
(§2)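 Homogeneous bioluminescent viability format in HEK293 cells (600 cells/well). Following 5 h at 37 C/5% CO2, 23 nL compound was pintooled; the signal was measured repeatedly during 40 h incubation.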

The nature of test [8]: A CellTox Green Cytotoxicity Assay to monitor cytotoxicity in HEK293 cells - 0 hour (AID 1224869). Also: nearly all actives have a fitted effect of over 50% in size. The procedure, abridged: (§3)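 Dead-cell fluorescence measured kinetically: asymmetric cyanine dye, HEK293, 600 cells/well, 5 h settle, 23 nL cpd/DMSO, 37 C, reads 0–40 h every 8 h.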
Test [9] can be described thus: qHTS RealTime-Glo MT Cell Viability Assay in HepG2 cells - 40 hour (AID 1224870). Also: nearly all actives have a fitted effect of over 50% in size. Also: potency is read from the fitted curve at half-maximal effect. The procedure, abridged: (§4)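 HepG2 cells mixed with RealTime-Glo MT reagents (NanoLuc plus cell-permeant prosubstrate) were seeded at 600 cells/well, incubated 5 h at 37 C/5% CO2, then pinned with compounds in DMSO; nonlytic luminescence tracked viability during 40 h treatment.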
The nature of test [10]: qHTS RealTime-Glo MT Cell Viability Assay in HEK293 cells - 16 hour (AID 1224872). Also: nearly all actives have a fitted effect of over 50% in size. Also: potency is read from the fitted curve at half-maximal effect. The procedure, abridged: as §2
Test [11] can be described thus: qHTS RealTime-Glo MT Cell Viability Assay in HepG2 cells - 8 hour (AID 1224873). Also: nearly all actives have a fitted effect of over 55% in size. Put shortly:
as §4

The nature of test [12]: qHTS RealTime-Glo MT Cell Viability Assay in HEK293 cells - 40 hour (AID 1224874). Also: nearly all actives have a fitted effect of over 50% in size. Also: potency is read from the fitted curve at half-maximal effect. To be noted: RealTime-Glo luminescence; max response: stronger effect = lower value. Put shortly:
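600 HEK293 cells per well, dispensed already mixed with RealTime-Glo MT reagents. Compound dosing came 5 h later. The same wells were read for luminescence at 0, 8, 16, 24, 32 and 40 h of exposure at 37 C.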

Test [13] is described as follows: A CellTox Green Cytotoxicity Assay to monitor cytotoxicity in HEK293 cells - 24 hour (AID 1224875). Also: nearly all actives have a fitted effect of over 45% in size. Put shortly:
as §3

The nature of test [14]: A CellTox Green Cytotoxicity Assay to monitor cytotoxicity in HepG2 cells - 16 hour (AID 1224876). Also: nearly all actives have a fitted effect of over 45% in size. Also: potency is read from the fitted curve at half-maximal effect. Put shortly: (§5)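 First, HepG2 cells (600/well) mixed with reagent were plated; second, after 5 h at 37 C they received compounds via pintool; third, fluorescence was measured at 0 h through 40 h at 8 h intervals.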
Test [15] can be described thus: qHTS RealTime-Glo MT Cell Viability Assay in HepG2 cells - 32 hour (AID 1224877). Also: nearly all actives have a fitted effect of over 55% in size. Also: potency is read from the fitted curve at half-maximal effect. The procedure, abridged: as §1
Test [16] is described as follows: A CellTox Green Cytotoxicity Assay to monitor cytotoxicity in HepG2 cells - 24 hour (AID 1224878). Also: nearly all actives have a fitted effect of over 45% in size. Also: potency is read from the fitted curve at half-maximal effect. The procedure, abridged: as §5
Test [17] can be described thus: A CellTox Green Cytotoxicity Assay to monitor cytotoxicity in HepG2 cells - 40 hour (AID 1224879). Also: nearly all actives have a fitted effect of over 40% in size. Also: potency is read from the fitted curve at half-maximal effect. The procedure, abridged: as §5
Test [18] is described as follows: A CellTox Green Cytotoxicity Assay to monitor cytotoxicity in HEK293 cells - 40 hour (AID 1224871). Also: nearly all actives have a fitted effect of over 45% in size. Also: potency is read from the fitted curve at half-maximal effect. The procedure, abridged:
as §3

Test [19] can be described thus: qHTS assay to identify small molecule antagonists of the estrogen related receptor (ERR) signaling pathway from Tox21 library (AID 1224848). Also: nearly all actives have a fitted effect of over 50% in size. Also: potency is read from the fitted curve at half-maximal effect. Put shortly:
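Tox21 10K compounds in DMSO tested for ERR pathway antagonism in NTP's ERR cell line; 18 h, 37 C exposure; ONE-Glo luminescence.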

Test [20] in a line: qHTS assay to identify small molecule agonists of the estrogen related receptor (ERR) signaling pathway from Tox21 library (AID 1224849; calls by dose curve; also: nearly all actives have a fitted effect of over 15% in size). The note with it: ERR reporter cell line, ONE-Glo luciferase, 18 h. Put shortly: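 Quantitative HTS in agonist format: NTP ERR cell line, compounds transferred in DMSO after 6 h plating, 18 h incubation at 37 C, ONE-Glo luminescence endpoint.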

“And” between values parts separate entries of the source, which are not always exact repeats. Identical values can stand only once. Inconclusive results are not listed. Where a structure was tested more than once in an assay, its records may differ in their call. The source made the active and inactive calls. Unless noted, calls follow the shape of the dose curve; as a rule, active = well fitted curve in the direction sought with a large enough effect in the repeat runs; inconclusive = weak or mixed curves; inactive = no such curve, though single readings can be large; an effect the other way counts as inactive or inconclusive.
% is scaled to controls: 0 for no effect and ±100 for the full control effect.

Thyrotropin receptor (Homo sapiens), sequence (P16473 whole entry, looked up): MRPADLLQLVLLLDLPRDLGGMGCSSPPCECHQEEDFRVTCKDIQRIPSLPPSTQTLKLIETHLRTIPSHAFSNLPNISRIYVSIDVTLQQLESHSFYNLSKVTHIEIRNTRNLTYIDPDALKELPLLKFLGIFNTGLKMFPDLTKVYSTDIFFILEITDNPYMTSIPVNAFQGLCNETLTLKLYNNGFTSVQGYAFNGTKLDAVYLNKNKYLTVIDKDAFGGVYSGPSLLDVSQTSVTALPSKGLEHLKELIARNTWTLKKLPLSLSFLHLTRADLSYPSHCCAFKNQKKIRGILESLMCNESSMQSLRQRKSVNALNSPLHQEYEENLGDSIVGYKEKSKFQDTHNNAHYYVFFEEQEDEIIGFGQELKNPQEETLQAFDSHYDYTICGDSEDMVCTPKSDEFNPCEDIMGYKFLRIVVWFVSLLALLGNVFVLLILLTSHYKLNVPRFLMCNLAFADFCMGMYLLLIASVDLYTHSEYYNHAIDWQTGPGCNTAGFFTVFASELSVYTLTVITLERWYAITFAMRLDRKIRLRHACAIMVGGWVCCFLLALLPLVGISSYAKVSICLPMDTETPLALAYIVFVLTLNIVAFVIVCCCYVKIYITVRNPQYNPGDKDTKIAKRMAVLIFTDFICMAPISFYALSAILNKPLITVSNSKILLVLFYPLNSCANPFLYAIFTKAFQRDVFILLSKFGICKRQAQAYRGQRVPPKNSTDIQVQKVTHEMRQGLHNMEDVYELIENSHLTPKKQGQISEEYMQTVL

As for `NC(=O)c1ccccc1O`, the molecule was classed as inactive in test [1], in [3], in [4], in test [5], in test [8] and in test [11]. The Potency result in [2], in test [6], in test [7], in test [9], in test [10] and in [13] was “inactive” in each case. Besides, the Potency result in [14], in test [15], in test [16] and in test [17] was “inactive” in each case. The max response in test [12] was 0.307% (inactive) and -0.424% (inactive) and 11.5% (inactive).

For `Nc1ccc(C(=O)O)cc1`, the result in test [1], in test [3], in [4], in test [5], in test [8] and in [11] was inactive. Moreover, the Potency result in test [2], in test [6], in [7], in [9], in test [18] and in test [10] was “inactive” each time. Moreover, the Potency entry in [13], in test [14], in test [15], in [16] and in test [17] was “inactive” in each case.

For the molecule `O=C1NC(=O)c2ccccc21`, the molecule was classed as inactive in test [1], in test [3], in [4], in [5], in [8] and in test [11]. In addition, the Potency result in [2], in test [6], in [7], in test [9], in [18] and in test [10] was “inactive” each time. Also, the Potency entry in [13], in test [14], in [15], in test [16] and in [17] was “inactive” in each case.

In the case of `CCCC(CCC)C(=O)O`, the outcome in [1], in test [3], in test [4], in [5], in [8] and in test [11] was inactive. Besides, the Potency entry in test [2], in [6], in test [7], in [9], in test [10] and in test [13] was “inactive” throughout. Also, the Potency entry in [14], in test [15], in [16] and in test [17] was “inactive” each time.

As to `c1ccc2[nH]ccc2c1`, the outcome in test [1], in test [3], in test [4], in test [5], in test [8] and in test [11] was inactive. For the same molecule, the Potency in [2] was 17.1 µM (active) and inactive; in [19], 2.39 µM (active) and inactive; in test [6] it was 6.07 µM (active) and inactive; in test [7], 2.15 µM (active) and inactive; in test [9], 3.41 µM (active) and inactive; in test [18], 4.82 µM (active) and inactive. The Potency in [10] was 2.15 µM (active) and inactive; in [12], 2150 nM (active); in test [14] it was 21.5 µM (active) and inactive; in [15], 3.83 µM (active) and inactive; in test [16], 6.81 µM (active) and inactive; in test [17], 5.41 µM (active) and inactive. In addition, the activity change, positive = activation in test [20] (at 42.5 µM (top of the series)) was 11.1% (inactive); in test [20] (at 92.4 µM (top of the series)), -76.8% (inactive) and 0.106% (inactive). Moreover, in test [12], the max response is 8.38% (inactive) and -1.27% (inactive).

With `CCCCCCCCCCCCCCCC(=O)O`, the call in [1], in test [3], in [4], in test [5], in [8] and in [11] was inactive. Besides, the Potency result in test [2], in test [6], in test [7], in test [9], in [18] and in [10] was “inactive” in each case. The Potency result in test [13], in [14], in [15], in test [16] and in test [17] was “inactive” each time.

On to `O=NO`, for which the call in test [1], in test [3], in [4], in test [5], in test [8] and in test [11] was inactive. The Potency entry in [2], in test [6], in [7], in [9], in [18] and in test [10] was “inactive” in each case. Also, the Potency result in [13], in test [14], in [15], in test [16] and in test [17] was “inactive” each time.
